# The full data set covers some 8,800 targets. This sample favours those with a hit. About 0.5% of all pairs of compound and target were hits.
# Key:
# Experiment in all cases: log2 fold change, soluble protein after heating vs DMSO (PISA); higher = thermal stabilisation; K562 lysate, 10 uM; active = over 0.2 and 3.5 SD of the protein, either way, in both replicates (recomputed)
# vemurafenib = compound: CCCS(=O)(=O)Nc1ccc(F)c(C(=O)c2c[nH]c3ncc(-c4ccc(Cl)cc4)cc23)c1F [vemurafenib]
# Method in brief: (§1)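 Dounce homogenisation of K562 pellets in PBS pH 7.4 with 1 mM MgCl2 produced a crude extract, used at 1 mg/mL protein. Exposure to 10 μM compound lasted 30 min, and aliquots were then heated for 3 min across 48°C-58°C, pooled and brought to 0.5% NP-40 at 4°C. The supernatant after 21,000xg for 90 min was quantified by TMTpro 16plex LC-MS/MS with channel sums equalised. Duplicate values are given as log-two fold change in thermal stability relative to solvent controls.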
# [1] = compound: CCCS(=O)(=O)Nc1ccc(F)c(C(=O)c2c[nH]c3ncc(Cl)cc23)c1F
# Method in brief: as §1
# barasertib = compound: CCN(CCCOc1ccc2c(Nc3cc(CC(=O)Nc4cccc(F)c4)[nH]n3)ncnc2c1)CCOP(=O)(O)O [barasertib]
# Method in brief: as §1
# [2] = compound: CC[C@@H]1C(=O)N(C)c2cnc(Nc3ccc(C(=O)NC4CCN(C)CC4)cc3OC)nc2N1C1CCCC1
# Method in brief: as §1
# volasertib = compound: CC[C@@H]1C(=O)N(C)c2cnc(Nc3ccc(C(=O)N[C@H]4CC[C@H](N5CCN(CC6CC6)CC5)CC4)cc3OC)nc2N1C(C)C [volasertib]
# Method in brief: as §1
# [3] = compound: CCn1c(C(=O)N(C2CC2)C2CC2)cc2c3c(ncn3C)c(Nc3cc(C)n(C)n3)nc21
# Method in brief: as §1
# [4] = compound: CCn1cc(-c2ccnc3[nH]c(-c4cccc(CN(C)C)c4)cc23)c(-c2ccc(NC(=O)N(C)C)cc2)n1
# Method in brief: as §1
# [5] = compound: CN1CCC(CNc2ccc3ncc(-c4cccc(OC(F)(F)F)c4)n3n2)CC1
# Method in brief: as §1
# saracatinib = compound: CN1CCN(CCOc2cc(OC3CCOCC3)c3c(Nc4c(Cl)ccc5c4OCO5)ncnc3c2)CC1 [saracatinib]
# Method in brief: as §1
# sotrastaurin = compound: CN1CCN(c2nc(C3=C(c4c[nH]c5ccccc45)C(=O)NC3=O)c3ccccc3n2)CC1 [sotrastaurin]
# Method in brief: as §1
# alvocidib = compound: CN1CC[C@H](c2c(O)cc(O)c3c(=O)cc(-c4ccccc4Cl)oc23)[C@H](O)C1 [alvocidib]
# Method in brief: as §1
# Tubastatin A = compound: CN1CCc2c(c3ccccc3n2Cc2ccc(C(=O)NO)cc2)C1 [Tubastatin A]
# Method in brief: as §1
# [6] = compound: CNC(=O)C1=CC=CC=C1NC2=NC(=NC=C2Cl)NC3=C(C=C(C=C3)N4CCOCC4)OC
# Method in brief: as §1
# defactinib = compound: CNC(=O)c1ccc(Nc2ncc(C(F)(F)F)c(NCc3nccnc3N(C)S(C)(=O)=O)n2)cc1 [defactinib]
# Method in brief: as §1
# [7] = compound: CNc1nc(-c2ccc3c(N)n[nH]c3c2)cc(N2C[C@@H](C(=O)NC3CCCCC3)CC[C@H]2C)n1
# Method in brief: as §1
# encorafenib = compound: COC(=O)N[C@@H](C)CNc1nccc(-c2cn(C(C)C)nc2-c2cc(Cl)cc(NS(C)(=O)=O)c2F)n1 [encorafenib]
# Method in brief: as §1
# [8] = compound: COC(=O)[C@H](CCSC)NC(=O)C1=C(C=C(C=C1)NC[C@H](CS)N)C2=CC=CC=C2
# Method in brief: as §1
# alisertib = compound: COc1cc(Nc2ncc3c(n2)-c2ccc(Cl)cc2C(c2c(F)cccc2OC)=NC3)ccc1C(=O)O [alisertib]
# Method in brief: as §1
# [9] = compound: COc1cc2nc(-c3cc(F)ccc3O)nc(N[C@@H]3CNC[C@H]3C(C)(C)O)c2cc1OC
# Method in brief: as §1
# gefitinib = compound: COc1cc2ncnc(Nc3ccc(F)c(Cl)c3)c2cc1OCCCN1CCOCC1 [gefitinib]
# Method in brief: as §1
# Sequence of UniProt Q9HCG8 (Q9HCG8 whole entry, looked up): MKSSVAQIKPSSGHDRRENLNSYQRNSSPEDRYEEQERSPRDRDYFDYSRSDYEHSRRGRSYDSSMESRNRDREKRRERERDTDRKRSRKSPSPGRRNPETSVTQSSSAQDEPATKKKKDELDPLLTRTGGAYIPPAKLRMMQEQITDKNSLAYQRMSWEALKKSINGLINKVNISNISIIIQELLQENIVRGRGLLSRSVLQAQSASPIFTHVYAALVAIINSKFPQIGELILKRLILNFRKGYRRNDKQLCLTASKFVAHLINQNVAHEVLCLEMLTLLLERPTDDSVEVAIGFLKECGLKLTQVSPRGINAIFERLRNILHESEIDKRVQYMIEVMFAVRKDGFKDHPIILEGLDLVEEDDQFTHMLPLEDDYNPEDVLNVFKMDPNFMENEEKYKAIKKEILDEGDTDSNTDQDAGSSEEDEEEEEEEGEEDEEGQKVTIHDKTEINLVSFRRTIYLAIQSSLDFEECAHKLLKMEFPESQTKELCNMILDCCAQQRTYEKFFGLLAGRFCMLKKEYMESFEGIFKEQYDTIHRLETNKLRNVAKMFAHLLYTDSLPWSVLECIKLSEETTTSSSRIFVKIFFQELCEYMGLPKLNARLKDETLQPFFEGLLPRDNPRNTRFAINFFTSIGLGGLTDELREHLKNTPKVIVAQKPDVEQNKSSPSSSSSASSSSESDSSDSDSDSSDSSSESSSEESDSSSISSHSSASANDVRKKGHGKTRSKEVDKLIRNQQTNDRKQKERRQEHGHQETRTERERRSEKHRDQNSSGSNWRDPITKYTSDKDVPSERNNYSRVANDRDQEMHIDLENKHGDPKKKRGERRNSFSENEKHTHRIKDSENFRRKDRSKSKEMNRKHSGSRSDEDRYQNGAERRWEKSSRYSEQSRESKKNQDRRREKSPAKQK
# Sequence of UniProt P19784 (P19784 whole entry, looked up): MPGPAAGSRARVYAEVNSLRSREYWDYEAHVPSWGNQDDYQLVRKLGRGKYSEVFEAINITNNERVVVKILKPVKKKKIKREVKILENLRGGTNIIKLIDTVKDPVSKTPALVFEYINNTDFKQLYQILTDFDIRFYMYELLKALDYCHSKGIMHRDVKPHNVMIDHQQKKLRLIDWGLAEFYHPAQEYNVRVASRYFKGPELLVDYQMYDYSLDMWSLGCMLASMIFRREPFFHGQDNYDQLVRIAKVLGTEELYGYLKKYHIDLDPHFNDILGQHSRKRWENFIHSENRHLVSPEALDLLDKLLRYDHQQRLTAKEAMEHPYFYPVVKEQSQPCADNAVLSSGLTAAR
# Sequence of UniProt A8TX70 (A8TX70 whole entry, looked up): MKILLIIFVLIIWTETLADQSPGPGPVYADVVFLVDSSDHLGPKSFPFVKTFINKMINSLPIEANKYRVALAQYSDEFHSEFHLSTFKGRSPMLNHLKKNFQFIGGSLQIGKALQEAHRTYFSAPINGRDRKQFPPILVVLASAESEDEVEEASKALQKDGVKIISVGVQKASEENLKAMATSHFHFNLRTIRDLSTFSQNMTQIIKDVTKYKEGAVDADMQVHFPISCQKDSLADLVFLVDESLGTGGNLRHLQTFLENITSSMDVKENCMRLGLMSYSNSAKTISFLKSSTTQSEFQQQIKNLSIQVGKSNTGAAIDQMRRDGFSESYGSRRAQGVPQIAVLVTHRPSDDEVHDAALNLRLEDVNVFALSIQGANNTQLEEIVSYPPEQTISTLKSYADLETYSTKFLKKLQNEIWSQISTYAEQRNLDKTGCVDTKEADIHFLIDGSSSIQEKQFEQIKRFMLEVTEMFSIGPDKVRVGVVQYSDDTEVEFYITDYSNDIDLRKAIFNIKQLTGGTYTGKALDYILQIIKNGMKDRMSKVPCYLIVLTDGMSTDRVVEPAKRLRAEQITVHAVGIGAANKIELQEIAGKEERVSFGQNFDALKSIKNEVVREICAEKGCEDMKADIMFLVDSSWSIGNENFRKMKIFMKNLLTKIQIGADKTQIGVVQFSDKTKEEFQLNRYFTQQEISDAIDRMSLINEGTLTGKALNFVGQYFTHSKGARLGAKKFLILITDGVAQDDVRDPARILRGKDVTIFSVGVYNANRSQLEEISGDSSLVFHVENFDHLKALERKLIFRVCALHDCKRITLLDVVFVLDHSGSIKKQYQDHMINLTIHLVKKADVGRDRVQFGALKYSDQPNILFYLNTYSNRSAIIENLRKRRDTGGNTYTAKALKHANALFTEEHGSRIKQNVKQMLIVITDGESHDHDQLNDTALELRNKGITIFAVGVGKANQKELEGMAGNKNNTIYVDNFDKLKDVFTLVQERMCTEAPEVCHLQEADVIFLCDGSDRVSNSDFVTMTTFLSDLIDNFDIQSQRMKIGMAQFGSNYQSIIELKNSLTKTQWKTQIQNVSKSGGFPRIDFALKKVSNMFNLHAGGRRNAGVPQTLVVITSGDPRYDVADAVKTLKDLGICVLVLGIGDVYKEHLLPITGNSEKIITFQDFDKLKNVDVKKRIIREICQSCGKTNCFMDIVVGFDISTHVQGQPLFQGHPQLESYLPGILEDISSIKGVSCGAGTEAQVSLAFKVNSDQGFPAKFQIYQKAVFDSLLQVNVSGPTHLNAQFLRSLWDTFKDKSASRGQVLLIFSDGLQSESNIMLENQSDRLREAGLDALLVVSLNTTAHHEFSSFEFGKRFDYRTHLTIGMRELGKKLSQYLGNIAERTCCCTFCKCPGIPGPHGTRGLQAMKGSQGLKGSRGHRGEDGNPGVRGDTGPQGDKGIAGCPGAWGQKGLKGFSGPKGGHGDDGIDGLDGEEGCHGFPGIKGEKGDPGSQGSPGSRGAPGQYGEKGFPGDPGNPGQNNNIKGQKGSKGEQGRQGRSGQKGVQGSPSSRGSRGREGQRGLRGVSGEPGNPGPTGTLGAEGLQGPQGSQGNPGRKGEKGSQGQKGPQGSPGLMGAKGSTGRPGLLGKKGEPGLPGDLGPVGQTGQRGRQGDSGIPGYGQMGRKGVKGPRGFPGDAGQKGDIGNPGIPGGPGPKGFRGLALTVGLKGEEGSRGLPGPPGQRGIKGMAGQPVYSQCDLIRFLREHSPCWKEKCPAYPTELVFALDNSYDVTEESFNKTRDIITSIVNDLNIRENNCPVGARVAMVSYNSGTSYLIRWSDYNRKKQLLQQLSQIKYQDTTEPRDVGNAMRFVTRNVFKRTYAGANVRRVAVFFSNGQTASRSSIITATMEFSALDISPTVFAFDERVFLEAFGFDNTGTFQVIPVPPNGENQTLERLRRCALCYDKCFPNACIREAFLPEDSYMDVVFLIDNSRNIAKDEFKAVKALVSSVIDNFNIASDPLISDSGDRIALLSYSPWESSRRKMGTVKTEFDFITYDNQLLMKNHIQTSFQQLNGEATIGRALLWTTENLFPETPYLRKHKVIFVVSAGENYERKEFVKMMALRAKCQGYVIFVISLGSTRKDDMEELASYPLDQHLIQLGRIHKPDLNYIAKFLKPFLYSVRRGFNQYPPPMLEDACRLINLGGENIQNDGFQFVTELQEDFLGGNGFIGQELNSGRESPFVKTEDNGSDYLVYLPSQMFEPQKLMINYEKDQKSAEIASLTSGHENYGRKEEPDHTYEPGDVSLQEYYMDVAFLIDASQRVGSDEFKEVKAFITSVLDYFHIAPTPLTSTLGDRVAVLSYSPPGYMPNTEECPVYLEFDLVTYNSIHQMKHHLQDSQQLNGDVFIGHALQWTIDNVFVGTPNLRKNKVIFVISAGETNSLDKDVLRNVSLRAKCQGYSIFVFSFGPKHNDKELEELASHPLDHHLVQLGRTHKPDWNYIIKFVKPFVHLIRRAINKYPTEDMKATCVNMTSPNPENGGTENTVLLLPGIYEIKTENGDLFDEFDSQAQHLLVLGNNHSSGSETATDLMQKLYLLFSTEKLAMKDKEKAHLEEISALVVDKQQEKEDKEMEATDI
# Sequence of UniProt O75208 (O75208 whole entry, looked up): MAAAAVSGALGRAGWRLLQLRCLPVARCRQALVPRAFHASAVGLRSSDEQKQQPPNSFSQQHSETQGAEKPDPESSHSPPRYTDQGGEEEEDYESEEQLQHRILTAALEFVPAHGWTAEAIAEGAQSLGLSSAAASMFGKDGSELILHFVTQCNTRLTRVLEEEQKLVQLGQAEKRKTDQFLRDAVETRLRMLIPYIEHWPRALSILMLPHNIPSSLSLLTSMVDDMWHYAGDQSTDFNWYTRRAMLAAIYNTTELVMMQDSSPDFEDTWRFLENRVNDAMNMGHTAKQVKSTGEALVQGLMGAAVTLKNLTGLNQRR
# Sequence of UniProt Q9BY43 (Q9BY43 whole entry, looked up): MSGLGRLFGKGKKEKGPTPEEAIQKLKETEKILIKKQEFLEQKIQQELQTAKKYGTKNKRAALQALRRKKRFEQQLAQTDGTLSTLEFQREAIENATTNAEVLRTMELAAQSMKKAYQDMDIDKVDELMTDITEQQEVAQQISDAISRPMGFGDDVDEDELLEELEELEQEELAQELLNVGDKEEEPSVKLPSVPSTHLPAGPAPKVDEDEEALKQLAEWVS
# Sequence of UniProt P09622 (P09622 whole entry, looked up): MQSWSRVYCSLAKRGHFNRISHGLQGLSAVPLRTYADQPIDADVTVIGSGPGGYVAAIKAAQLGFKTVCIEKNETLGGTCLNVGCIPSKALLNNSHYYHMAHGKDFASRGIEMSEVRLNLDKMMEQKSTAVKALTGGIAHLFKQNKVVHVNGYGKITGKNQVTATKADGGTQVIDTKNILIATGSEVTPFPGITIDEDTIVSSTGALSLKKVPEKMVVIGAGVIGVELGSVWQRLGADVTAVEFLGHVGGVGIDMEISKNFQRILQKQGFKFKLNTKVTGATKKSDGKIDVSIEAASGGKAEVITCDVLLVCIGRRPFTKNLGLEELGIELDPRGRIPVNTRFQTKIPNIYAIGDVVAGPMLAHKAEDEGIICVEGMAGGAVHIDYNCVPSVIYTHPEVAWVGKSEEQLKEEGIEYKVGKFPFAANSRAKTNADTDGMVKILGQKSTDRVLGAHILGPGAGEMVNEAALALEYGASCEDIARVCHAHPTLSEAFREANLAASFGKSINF
Target,log2 fold change (vemurafenib),log2 fold change [1],log2 fold change (barasertib),log2 fold change [2],log2 fold change (volasertib),log2 fold change [3],log2 fold change [4],log2 fold change [5],log2 fold change (saracatinib),log2 fold change (sotrastaurin),log2 fold change (alvocidib),log2 fold change (Tubastatin A),log2 fold change [6],log2 fold change (defactinib),log2 fold change [7],log2 fold change (encorafenib),log2 fold change [8],log2 fold change (alisertib),log2 fold change [9],log2 fold change (gefitinib)
CHMP4A isoform 2 (UniProt Q9BY43),0 (inactive),-0.002 (inactive),-0.053 (inactive),0.064 (inactive),0.039 (inactive),-0.002 (inactive),-0.278 (active),0.222 (inactive),0.048 (inactive),0.024 (inactive),-0.096 (inactive),0.048 (inactive),-0.01 (inactive),0.007 (inactive),0.039 (inactive),0.026 (inactive),-0.001 (inactive),0.028 (inactive),0.043 (inactive),0.041 (inactive)
CHORDC1 (UniProt Q9UHD1),0.017 (inactive),-0.003 (inactive),-0.029 (inactive),0.009 (inactive),0.02 (inactive),0.002 (inactive),0.288 (active),-0.003 (inactive),-0.006 (inactive),-0.036 (inactive),0.033 (inactive),0.004 (inactive),0.007 (inactive),0 (inactive),-0.002 (inactive),-0.029 (inactive),-0.018 (inactive),-0.012 (inactive),-0.008 (inactive),-0.026 (inactive)
DNAJC3 (UniProt Q13217),-0.016 (inactive),0.009 (inactive),0.006 (inactive),0.023 (inactive),-0.004 (inactive),0.082 (inactive),0.016 (inactive),-0.076 (inactive),0.008 (inactive),-0.109 (inactive),0.004 (inactive),0.073 (inactive),0.005 (inactive),0.021 (inactive),-0.029 (inactive),0.044 (inactive),0.011 (inactive),0 (inactive),0.005 (inactive),0.026 (inactive)
DPH5 isoform 5 (UniProt Q9H2P9),0.144 (inactive),0.016 (inactive),-0.05 (inactive),0.16 (inactive),0.273 (inactive),-0.011 (inactive),0.182 (inactive),0.033 (inactive),-0.029 (inactive),0.049 (inactive),-0.012 (inactive),0.02 (inactive),0.119 (inactive),-0.002 (inactive),0.02 (inactive),-0.044 (inactive),-0.024 (inactive),-0.045 (inactive),-0.018 (inactive),0.04 (inactive)
CNST (UniProt Q6PJW8),0.002 (inactive),-0.026 (inactive),-0.07 (inactive),0.079 (inactive),-0.008 (inactive),0.02 (inactive),-0.066 (inactive),0.019 (inactive),0.033 (inactive),0.039 (inactive),0 (inactive),-0.055 (inactive),0.043 (inactive),0.041 (inactive),-0.027 (inactive),0.03 (inactive),-0.096 (inactive),-0.031 (inactive),0.024 (inactive),0.002 (inactive)
CSDE1 isoform 4 (UniProt O75534),-0.002 (inactive),0.004 (inactive),0.01 (inactive),-0.083 (inactive),-0.041 (inactive),0.028 (inactive),0.069 (inactive),-0.066 (inactive),0.003 (inactive),-0.018 (inactive),0 (inactive),-0.104 (inactive),0.01 (inactive),0 (inactive),-0.014 (inactive),-0.008 (inactive),0.209 (active),0.004 (inactive),-0.021 (inactive),-0.014 (inactive)
DLD (UniProt P09622),0.007 (inactive),0.003 (inactive),-0.032 (inactive),0.032 (inactive),0.057 (inactive),-0.018 (inactive),-0.071 (inactive),0.04 (inactive),0.009 (inactive),-0.015 (inactive),-0.024 (inactive),0.041 (inactive),0.03 (inactive),-0.02 (inactive),0.046 (inactive),-0.014 (inactive),-0.13 (inactive),0 (inactive),0.008 (inactive),-0.055 (inactive)
COQ9 (UniProt O75208),-0.023 (inactive),0.126 (inactive),0.275 (active),0 (inactive),-0.012 (inactive),0.002 (inactive),0.015 (inactive),-0.066 (inactive),-0.001 (inactive),-0.101 (inactive),0.002 (inactive),-0.041 (inactive),-0.035 (inactive),0.023 (inactive),0.136 (inactive),-0.021 (inactive),0.024 (inactive),0.026 (inactive),0.025 (inactive),-0.012 (inactive)
CWC22 (UniProt Q9HCG8),0.002 (inactive),0.045 (inactive),0.028 (inactive),-0.209 (inactive),-0.033 (inactive),0.017 (inactive),0.393 (active),-0.273 (active),-0.052 (inactive),-0.013 (inactive),0.112 (inactive),-0.035 (inactive),0 (inactive),-0.026 (inactive),-0.036 (inactive),0.046 (inactive),0.093 (inactive),-0.065 (inactive),-0.058 (inactive),-0.028 (inactive)
CORO7 isoform 3 (UniProt P57737),0.031 (inactive),0.013 (inactive),0.008 (inactive),-0.042 (inactive),-0.01 (inactive),0.016 (inactive),0.044 (inactive),-0.175 (inactive),0.004 (inactive),0.008 (inactive),0.023 (inactive),-0.087 (inactive),-0.008 (inactive),0.028 (inactive),0.007 (inactive),-0.008 (inactive),0.114 (inactive),0.007 (inactive),-0.069 (inactive),-0.047 (inactive)
DNAJC1 (UniProt Q96KC8),-0.019 (inactive),0.006 (inactive),0.053 (inactive),0.017 (inactive),-0.012 (inactive),0.067 (inactive),0.033 (inactive),-0.293 (active),0.029 (inactive),-0.002 (inactive),0.016 (inactive),-0.053 (inactive),0.013 (inactive),0.06 (inactive),-0.059 (inactive),0.056 (inactive),-0.257 (inactive),0.038 (inactive),-0.104 (inactive),0.041 (inactive)
CXXC1 isoform 2 (UniProt Q9P0U4),-0.029 (inactive),-0.117 (inactive),-0.02 (inactive),-0.256 (inactive),-0.027 (inactive),0.031 (inactive),-0.072 (inactive),0.041 (inactive),-0.066 (inactive),-0.04 (inactive),-0.003 (inactive),-0.138 (inactive),-0.021 (inactive),-0.004 (inactive),0.468 (active),-0.032 (inactive),0.152 (inactive),0.069 (inactive),0.068 (inactive),0.015 (inactive)
COL6A5 (UniProt A8TX70),0.073 (inactive),0.041 (inactive),0.09 (inactive),0.078 (inactive),-0.044 (inactive),-0.055 (inactive),-0.834 (active),0.374 (inactive),-0.048 (inactive),-0.03 (inactive),-0.544 (inactive),0.029 (inactive),-0.048 (inactive),-0.111 (inactive),0.256 (inactive),-0.088 (inactive),0.1 (inactive),-0.038 (inactive),0.07 (inactive),-0.034 (inactive)
DEF6 (UniProt Q9H4E7),-0.004 (inactive),-0.005 (inactive),-0.05 (inactive),-0.101 (inactive),-0.05 (inactive),-0.033 (inactive),-0.071 (inactive),0.049 (inactive),0.07 (inactive),0.004 (inactive),-0.036 (inactive),-0.154 (inactive),0.027 (inactive),-0.07 (inactive),0.039 (inactive),0.019 (inactive),-0.002 (inactive),0.097 (inactive),0.013 (inactive),-0.01 (inactive)
CSNK2A2 (UniProt P19784),-0.219 (inactive),-0.005 (inactive),-0.044 (inactive),-0.031 (inactive),-0.082 (inactive),0.011 (inactive),-0.092 (inactive),0.418 (inactive),0 (inactive),0.023 (inactive),0.101 (inactive),-0.059 (inactive),0.321 (inactive),0.172 (inactive),-0.022 (inactive),-0.047 (inactive),0.012 (inactive),0.078 (inactive),0.135 (inactive),0.004 (inactive)
